From PubChem BioAssay (NCI) come the findings set out here.

What all share (test): NCI-60 one-dose screen, 48 h (100 = growth as untreated, 0 = no growth, -100 = all killed)
Conditions in all cases: 10 µM

For assay [1], the system named is SK-MEL-2 melanoma.
Assay [2] concerns EKVX NSCLC.
For assay [3], the system named is SN12C renal.
Assay [4] concerns UO-31 renal.
For assay [5], the system named is TK-10 renal.
Assay [6] concerns ACHN renal.
Assay [7] has as its system CAKI-1 renal.
The test system of assay [8] is A498 renal.
Assay [9] deals with MOLT-4 leukemia.
In assay [10] the test system is SR leukemia.
For assay [11], the system named is RPMI-8226 leukemia.
The subject of assay [12] is OVCAR-8 ovarian.
For assay [13], the system named is OVCAR-5 ovarian.
The test system of assay [14] is OVCAR-4 ovarian.
For assay [15], the system named is SK-OV-3 ovarian.
In assay [16] the test system is OVCAR-3 ovarian.
Assay [17] relates to HS 578T breast.
Assay [18] deals with NCI/ADR-RES ovarian.
The subject of assay [19] is IGROV1 ovarian.
Assay [20] has as its system CCRF-CEM leukemia.

The structures appear in SMILES notation. Compounds without any hit were thinned out: in the full panel of roughly 83,000, 20% have a hit.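 The test compound was applied at a single concentration to cells in 96-well plates for 48 hours, and percent growth was recorded.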 Values without a mark were called inactive. The source made the active and inactive calls. Rule for the calls: active = growth percent below 10; inactive = the rest.

As to `CC(C)(C)OC(=O)N1CCc2c(sc3ncnc(N/N=C/c4cccc5ccccc45)c23)C1`, the growth is 49.4% in assay [1]; 8.53% (active) in assay [2]; 32.8% in [3]; -8.22% (active) in assay [4]; 36.9% in assay [5]; 6.63% (active) in [6]. For the same molecule, the growth was 24.2% in assay [7]; 4.77% (active) in assay [8]; 14.4% in assay [9]; 24.1% in [10]; 2.4% (active) in assay [11]; 27.6% in [12]. Besides, the growth in assay [13] is 31.8%; in [14], 33.4%; in [15], 37%; in assay [16] it was 46.4%; in assay [17], 17.2%; in assay [18] it was 8.76% (active).
Consider `CCCc1cn(CC(=O)Nc2nc3ccccc3s2)nn1`, for which the growth was 105% in [1]; 101% in assay [2]; 98.5% in assay [3]; 65.9% in assay [4]; 103% in assay [5]; 101% in [6]. Moreover, the growth in assay [7] was 87.6%; in assay [8], 129%; in [9], 110%; in [10], 110%; in [11], 112%; in assay [12], 100%. Besides, the growth in assay [13] is 98.6%; in assay [14], 109%; in assay [15], 110%; in [19], 97.3%; in assay [16] it was 107%; in assay [17] it was 101%. Besides, the growth in assay [18] is 107%.
On to `CC(C)(C)OC(=O)N1CCc2c(sc3ncnc(N/N=C/c4ccc(Br)cc4)c23)C1`, for which the growth in assay [1] was 68.4%; in [2], 52%; in assay [3] it was 75.2%; in assay [4] it was 44.7%; in [5] it was 78.2%; in assay [6], 53.1%. Moreover, the growth in assay [7] is 41%; in [8] it was 31.2%; in [9], 33.9%; in assay [10], 36.3%; in assay [11], 19.1%; in [12], 73.7%. The growth in assay [13] is 77.6%; in assay [14], 74%; in assay [15], 75.7%; in [19], 61.1%; in assay [16] it was 86.4%; in assay [17] it was 73.9%. For the same molecule, the growth in assay [18] is 35.4%.
Consider `O=C(Nc1cc([N+](=O)[O-])c2[nH]c(=O)c3ccccc3c2c1)C(F)(F)F`, for which the growth is 106% in assay [1]; 67.1% in [2]; 76.8% in assay [3]; 54.5% in [4]; 84% in [5]; 58.6% in assay [6]. The growth in assay [7] was 89.1%; in assay [20], 72.8%; in assay [9] it was 55.2%; in [10], 52.3%; in [12], 77.2%; in [13], 104%. For the same molecule, the growth in assay [14] was 92.6%; in assay [15], 81.2%; in [19] it was 93.6%; in assay [16], 106%; in assay [17], 105%; in [18] it was 76.9%.
Regarding `Cc1cc(NC(=O)c2ccc(C)c(Nc3nccc(-c4cccnc4)n3)c2)cc(-n2cnc(C)c2)c1`, the growth in assay [1] was 83.5%; in assay [2], -56.9% (active); in assay [3], 27.5%; in [4], -55% (active); in assay [5] it was -20.5% (active); in assay [6], -13.7% (active). Also, the growth is -80.2% (active) in assay [7]; 38.1% in [20]; 14.3% in [9]; -22.3% (active) in assay [10]; 61.3% in assay [12]; 46% in assay [13]. The growth was -28.7% (active) in assay [14]; 27.6% in assay [15]; 32.3% in assay [19]; -7.87% (active) in assay [16]; 5.73% (active) in assay [17]; 59.1% in assay [18].
`CCCCN(CCCC)C(=O)[C@H](CC)[C@@H]1CC[C@@H](C)[C@@H]([C@H](C)[C@@H](O)[C@@H](C)C(=O)[C@H](CC)C2O[C@]3(C=C[C@@H](O)[C@]4(CC[C@@](C)([C@H]5CC[C@](O)(CC)[C@H](C)O5)O4)O3)[C@H](C)C[C@@H]2C)O1` (stereo not given in full): the growth in assay [1] is -12.4% (active); in assay [2], -8.73% (active); in [3], 3.56% (active); in assay [4], -11.7% (active); in assay [5] it was 18.6%; in assay [6], 7.05% (active). Also, the growth was -3.74% (active) in [7]; -14.6% (active) in assay [8]; 11.8% in assay [9]; 27% in assay [10]; 12.5% in [12]; 24% in [13]. Further, the growth was 9.88% (active) in assay [14]; -8.58% (active) in assay [15]; 20.1% in assay [19]; 4.13% (active) in assay [16]; 14.5% in assay [17]; 25.4% in [18].
`COc1ccc(-c2nn(-c3cccc(Cl)c3)cc2-c2cc(-c3cccs3)[nH]c(=S)n2)cc1`: the growth in assay [1] is 71.3%; in assay [2], 44.6%; in [3], 61.1%; in assay [4], 24.3%; in [5], 66.7%; in [6] it was 48.4%. Also, the growth in assay [7] was 12.5%; in assay [20], 39.5%; in assay [9], 21.9%; in assay [10] it was 32.6%; in assay [12], 48.3%; in assay [13], 83.1%. The growth in assay [14] was 60.4%; in assay [15], 83%; in [19], 50.7%; in [16] it was 57.8%; in [17], 62.7%; in assay [18], 47.4%.
Consider `CN1CCc2c(sc3nc4n(-c5ccc(Cl)cc5)cnn4c(=O)c23)C1`, for which the growth in [1] is 118%; in assay [2], 87.2%; in assay [3], 98.9%; in assay [4] it was 84.1%; in assay [5], 116%; in assay [6], 109%. Besides, the growth in assay [7] was 97.4%; in [9], 104%; in assay [10], 120%; in assay [12] it was 100%; in [13] it was 105%; in assay [14], 111%. Moreover, the growth in [15] was 91.4%; in assay [19], 95.3%; in [16], 101%; in assay [17], 115%; in assay [18], 104%.
